In the library only some 21% were active in any assay of this set; here they are far more common.
NS1 function inh: blocks influenza NS1 protein function. Potency, µM (series often up to 46.1 µM), for the others: at the top dose activity, positive = more growth. 270,000 tested, 0.4% active; calls by dose curve; further: potency means the concentration at half of the fitted maximal effect; actives are rising curves; nearly all actives have a fitted effect of over 50% in size
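OD600 was taken as the measure of yeast growth restored by compound in an NS1-expressing S. cerevisiae strain. Cells had been washed out of glucose medium and diluted 1:100 into galactose -URA medium, pH 6.0.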
Pf growth 96h: P. falciparum growth inhibition at 96 hours | Potency, µM (doses to about 28.7 µM), inactives show at the highest dose activity change, negative = inhibition, actives largely listed as inhibitors | P. falciparum luciferase reporter growth, 96 h | 320,000 tested, 6.9% active; further: potency means the concentration at half of the fitted maximal effect; on the % scale 0 is the no-effect control and ±100 the full control effect
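Luminescence readout: decreased luciferase signal marks inhibited growth of reporter-expressing P. falciparum in infected red cells (2% hematocrit, 0.05% parasitemia final), exposed to compound two generations (96 h, 37 C, 5% CO2).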
Pf growth 48h: P. falciparum growth inhibition at 48 hours (one generation). P. falciparum luciferase growth in erythrocytes, 48 h. Potency, µM (series often up to 28.7 µM), without a hit: at the top dose activity change, negative = inhibition, usual class: inhibitors. 310,000 tested, 5.9% active. AID 504832; further: potency means the concentration at half of the fitted maximal effect; on the % scale 0 is the no-effect control and ±100 the full control effect
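Parasite viability was followed by luminescence of a genomically integrated firefly luciferase. Cultures held 0.1% parasitemia at 2% hematocrit (final), incubated under 5% CO2 at 37 C.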
Shiga toxin inh: Shiga toxin inhibition | Vero cells, Shiga toxin protein synthesis inhibition reporter | inhibition, % at 38.7 µM | 290,000 tested, 9.2% active; in the data active means inhibition mostly above about 28%, no sharp cut-off; inactive means mostly below about 43%; further: 0% is about no effect
Cycloheximide cs: counter-screen for Shiga toxin inhibitors: cycloheximide protein synthesis inhibition. cell reporter, cycloheximide protein synthesis inhibition counterscreen. max response, %. 300,000 tested, 12% active. AID 2314; in the data active means max response mostly above about 13%, no sharp cut-off; inactive means mostly below about 14%; further: read at 38.3 µM for the half of the compounds with a filed dose; 0% is about no effect
Numbers without * were called inactive; ? = inconclusive; . = no result given. Unless noted, the call rests on the fitted dose curve; in most records, active means well fitted inhibition curve with a large enough effect; inconclusive means small, poorly fitted or top-dose-only effect, or another doubt; inactive means no such curve, though single readings can be large or run the other way.

SMILES	NS1 function inh	Pf growth 96h	Pf growth 48h	Shiga toxin inh	Cycloheximide cs
COCCC(=O)N1CCC(Oc2ccc(C(=O)N3CCC[C@H]3CO)cc2)CC1	-6%	?	13%	25	9
COc1ccccc1OCc1ccc(C(=O)N/N=C/c2ccco2)cc1	24%	?	?	-2	-2
COc1ccc(C2CC(c3cccs3)=NN2C(=O)CCC(=O)O)cc1 (stereo unspecified)	15%	?	21%	.	-2
COc1cccc(NC(=O)C(NCCc2ccc(S(N)(=O)=O)cc2)c2ccccc2)c1 (stereo unspecified)	5%	?	-38%	3	-2
CCCc1nnc(NC(=O)C2CCCO2)s1 (stereo unspecified)	2%	15%	30%	52	25*
CC(=O)c1nnn(-c2ccc([N+](=O)[O-])cc2)c1C	.	5%	0%	-3	9
COc1ccccc1CNC(=S)NC1CCCC1	-32%	?	2%	-5	-1
COc1ccccc1NS(=O)(=O)c1cc(NC(=O)c2ccco2)ccc1N1CCOCC1	.	10µM*	?	-4	9
O=C(Nc1cccc(Cl)c1)c1nc[nH]c1C(=O)N1CCN(c2ccccc2)CC1	.	?	18%	.	.
CCOC(=O)c1nn(-c2ccc(C)c(C)c2)cc1O	-37%	.	139%	94*	42*
COc1ccc2c3c([nH]c2c1)C1CC2C(CC(O)C(OC)C2C(=O)O)CN1CC3 (stereo unspecified)	-2%	3.7µM*	9.3µM*	14	5
O=C(O)c1cc2c(=O)c3ccccc3oc2nc1C(F)(F)F	4%	39%	37%	-6	-4
O=C(CCCOC(=O)c1ccc(O)cc1O)c1ccccc1	.	-19%	7%	.	.
O=C(Nc1ccc(N2CCCC2=O)cc1)c1cccc(F)c1	6%	.	161%	76*	39*
CCCn1c(NCc2ccco2)nc2ccccc21	-1%	.	-22%	-10	1
COc1cccc(NC(=O)CN2C(=O)NC3(CCCc4ccccc43)C2=O)c1 (stereo unspecified)	.	4.7µM*	-21%	.	.
O=C(NC1CCN(S(=O)(=O)c2ccc(Cl)cc2)CC1)C1CCCCC1	10%	-8%	-10%	-7	2
COc1cccc(NC(=O)COC(=O)c2ccccc2C(=O)N2CCN(c3ccccc3)CC2)c1	.	-16%	-9%	4	2
O=C(Nc1c2ccccc2nc2ccccc12)C(Cl)(Cl)Cl	-131%	36%	1µM*	10	1
COc1ccccc1-c1nnc(NC(=O)OCC(C)C)s1	-8%	205%	69%	-9	-2
O=C(NCC(c1cccs1)N1CCOCC1)c1ccc(Cl)nc1 (stereo unspecified)	.	19%	14%	.	.
COc1ccc(/C=N/NC(=O)c2cc(-c3ccccc3)nc3ccccc23)c(C(=O)O)c1OC	5%	0%	7%	4	-2
NNc1nc2c(F)cccc2s1	-1%	84%	75%	77*	84*
Cc1cccc(N=Nc2c(O)[nH]c3ccc(Br)cc23)c1	0%	6%	44%	31*	39*
COc1ccccc1CN(Cc1nc2ccccc2c(=O)[nH]1)C(=O)Nc1cccc(C)c1	-58%	9.3µM*	.	44*	19*
SMILES	NS1 function inh	Pf growth 96h	Pf growth 48h	Shiga toxin inh	Cycloheximide cs
COc1cc(/C=N/N=C(/N)c2nonc2N)cc(Br)c1OCc1cccc(C)c1	1%	.	?	23	21*
O=[N+]([O-])c1cccc(S(=O)(=O)N2CCN(c3ccccn3)CC2)c1	6%	10µM*	19%	-3	-1
COc1ccc2nc(NC(=O)c3ccc([N+](=O)[O-])o3)sc2c1	-6%	276%	?	55*	34*
COc1nc(Nc2ccc(C(C)C)cc2)nc(OC)n1	-12%	-10%	1.2µM*	48*	41*
CCCOc1cccc(C(=O)Nc2cccnc2)c1	-22%	?	-21%	5	2
COc1ccccc1N1CCN(C(=O)c2ccc(-c3ccccc3)cc2)CC1	-61%	54%	28%	34	20*
O=C(CC(SCCO)c1ccc2c(c1)OCO2)c1ccco1 (stereo unspecified)	-9%	15%	58%	123*	48*

Screening data from PubChem BioAssay.
